Bioassay records: PubChem BioAssay, National Center for Advancing Translational Sciences (NCATS)
Sampled rows, rich in hits. Any-hit rate of the full collection: about 1.9%.
BRCT PPI green: qHTS Assay for Inhibitors of BRCT-Phosphoprotein Interaction (Green Fluorophore); Breast cancer type 1 susceptibility protein (Homo sapiens), P38398; BRCA1 BRCT-phosphopeptide binding, green fluorescence polarization; Potency, µM (series often up to 76.9 µM), for the others: at the highest dose activity change, negative = inhibition, hits mostly inhibitors; 75,000 compounds, 0.05% hits; AID 875, 2007;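 note: potency is the fitted concentration of half-maximal effect; plate controls were peptide without protein for full effect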
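Compounds were incubated for 12 min at room temperature with a complex of 100 nM fluorescein-tagged pBACH1 decapeptide and 250 nM His-tagged BRCT protein. Buffer was phosphate pH 7.3 with EDTA, DTT and Tween 20. Disruption of binding lowers the polarization signal.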
Hsp90 Hop PPI: qHTS Assay for Disrupters of an Hsp90 Co-Chaperone Interaction | AlphaScreen TPR2A-His6 binding biotin-Hsp90 C-terminal peptide | Potency, µM (series often up to 57 µM), inactives show top-dose activity change, negative = inhibition | 71,000 compounds, 0.44% hits | AID 595, 2007; active = well fitted curve in either direction with a large enough effect; inconclusive = small, poorly fitted or top-dose-only effect, or another doubt; note: potency is the fitted concentration of half-maximal effect; % is set by controls: 0 for no effect and ±100 for the full control effect
DNA Pol III inh: qHTS Assay for Inhibitors of DNA Polymerase III Holoenzyme System; reconstituted DNA polymerase III holoenzyme replication, biochemical; Potency, µM (highest dose often 57.1 µM), for inactives: at the top dose activity change, negative = inhibition; 71,000 compounds, 0.25% hits; note: potency is the fitted concentration of half-maximal effect; % is set by controls: 0 for no effect and ±100 for the full control effect
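Reconstituted *E. coli* holoenzyme (0.35 nM Pol III, 1 nM beta, 154 nM SSB, 2 nM primase) was preincubated with compound for 15 min at RT. Synthesis on 1.4 nM ssM13Gori ran 35 min, then was stopped with PicoGreen/EDTA and read as dsDNA fluorescence.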
15-hLO inh: qHTS Assay for Inhibitors of 15-hLO (15-human lipoxygenase); Potency, µM (doses to about 57.1 µM), for the others: at the top dose activity change, negative = inhibition, usual class: inhibitors; Polyunsaturated fatty acid lipoxygenase ALOX15 (Homo sapiens), P16050; 74,000 compounds, 1.4% hits; purified 15hLO-1, xylenol orange hydroperoxide absorbance; AID 887, 2007; note: potency is the fitted concentration of half-maximal effect; % is set by controls: 0 for no effect and ±100 for the full control effect; nearly all actives have a fitted effect of over 55% in size
Target sequence (P16050 whole entry, looked up): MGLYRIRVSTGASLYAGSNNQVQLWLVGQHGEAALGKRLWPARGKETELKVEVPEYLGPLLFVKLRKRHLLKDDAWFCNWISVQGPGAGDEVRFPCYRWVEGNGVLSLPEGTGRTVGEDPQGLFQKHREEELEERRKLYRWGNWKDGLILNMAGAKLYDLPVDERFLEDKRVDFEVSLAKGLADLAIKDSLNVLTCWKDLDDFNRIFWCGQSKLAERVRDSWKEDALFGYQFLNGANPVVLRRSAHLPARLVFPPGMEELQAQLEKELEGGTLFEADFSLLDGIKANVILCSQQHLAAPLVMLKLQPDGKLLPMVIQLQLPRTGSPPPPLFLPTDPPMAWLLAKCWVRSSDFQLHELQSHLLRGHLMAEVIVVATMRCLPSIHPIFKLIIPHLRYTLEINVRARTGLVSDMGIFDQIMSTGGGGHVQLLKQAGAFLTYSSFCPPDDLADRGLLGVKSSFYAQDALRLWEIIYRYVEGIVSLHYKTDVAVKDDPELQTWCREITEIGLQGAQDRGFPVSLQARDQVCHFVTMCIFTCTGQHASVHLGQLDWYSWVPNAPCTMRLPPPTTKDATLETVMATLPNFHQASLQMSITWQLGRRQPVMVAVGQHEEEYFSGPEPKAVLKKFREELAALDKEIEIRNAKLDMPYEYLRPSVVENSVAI
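Quantitative HTS in 25 mM Hepes pH 7.5 containing 0.01% Triton X-100: human 15hLO-1 at 40 nM, arachidonic acid at 50 uM, 6 min turnover. Product quantified via ferrous oxidation/xylenol orange, 573:405 nm absorbance ratio.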
YjeE inh: qHTS Assay for Inhibitors of YjeE; tRNA threonylcarbamoyladenosine biosynthesis protein TsaE (Escherichia coli (strain …; purified YjeE enzyme, qHTS inhibition assay; Potency, µM; 71,000 compounds, 0.05% hits
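Fluorescence polarization of a BODIPY Texas Red–ADP probe (2 uM) bound to purified YjeE (10 uM) was read after 15 min room-temperature incubation with compounds. Loss of polarization marks inhibitors; ADP serves as titrated control.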
BRCT inh red: qHTS Assay for Inhibitors of BRCT-Phosphoprotein Interaction (Red Fluorophore) | Potency, µM (highest dose often 76.9 µM), inactives show at the highest dose activity change, negative = inhibition, actives largely listed as inhibitors | 75,000 compounds, 0.03% hits | BRCT-phosphopeptide binding, red fluorescence polarization | AID 892, 2007; note: % is set by controls: 0 for no effect and ±100 for the full control effect
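Rhodamine-labelled pBACH1 10-mer (100 nM) bound to BRCT domain (100 nM) at pH 7.3; compounds incubated 12 min room temperature, polarization read. Free peptide defines full inhibition; unlabelled decapeptide titrated as control.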
Starred values were filed as active, the others as inactive; i = inactive; ? = inconclusive; . = not tested or not shown; [ ] = another dose, or the depositor's remark. Unless noted, calls come from the whole dose curve; as a rule, active = well fitted curve in the direction sought with a large enough effect; inconclusive = small, poorly fitted or top-dose-only effect, or another doubt; inactive = no such curve, though single readings can be large; an effect the other way counts as inactive or inconclusive.

SMILES	BRCT PPI green	Hsp90 Hop PPI	DNA Pol III inh	15-hLO inh	YjeE inh	BRCT inh red
CCCCCCC/C=C\CCCCCCCCC(=O)O	-4.9%	1.2%	-6.3%	?	i	-2.4%
N#CC1=C2SCN(c3ccccc3)CN2C(=O)CC1c1ccccc1Cl (configuration not stated)	-0.1%	-2.4%[2.3 µM]	-4.7%	?	i	1.8%
OCCN1CCN(C(c2cccs2)c2ccc3cccnc3c2O)CC1 (configuration not stated)	-1.7%	31.6µM*	-6.2%	3.98µM*	i	-0.5%
Cc1noc(C)c1COC(=O)CCc1ccc(S(=O)(=O)N2CCCCC2)cc1	-3.9%	0.4%	1.2%	8.4%	i	-0.7%
CC(=O)c1cccc(NS(=O)(=O)c2cccc(C(=O)O)c2)c1	0.2%	.	.	5.7%	.	-0.6%
O=C(c1ccc2ccccc2c1)N1CCN(c2ccc(O)cc2)CC1	-2.4%	?	-2.2%	3.16µM*	i	0.9%
c1ccc(SC(Sc2ccccc2)c2ccc3c(c2)OCO3)cc1	-0.8%[15.4 µM]	18.2%[11 µM]	-12.7%[11.4 µM]	3.8%[11.4 µM]	i	0.2%[15.4 µM]
COc1ccc(CNC(=O)c2cc(-c3cccc(OC)c3)on2)cc1	2.3%	5.2%	-0.9%	-5.4%	i	0.2%
Cc1ccc(S(=O)(=O)N(CC(=O)O)c2ccc(Cl)cc2)cc1	0.3%	.	.	-0.1%	.	-1.7%
Cc1noc(C)c1COC(=O)Cc1ccc(Cl)c(Cl)c1	1.8%	?	12.1%	25.1µM*	i	0.3%
N#CC1=C2SCN(c3ccccc3)CN2C(=O)CC1c1cccs1 (configuration not stated)	0.1%	-4.6%	-6.0%	3.98µM*	i	-0.8%
O=C1c2ccc(O)c(O)c2C(=O)c2c(O)ccc(O)c21	0.3%[3.08 µM]	.	.	0.251µM*	.	31.6µM*
CCOC(=O)N1CCC(Nc2c(OCC)c(=O)c2=O)CC1	-1.9%	-2.4%[2.3 µM]	-10.1%	6.1%	i	0.5%
Cc1cc(NO)nc(-c2ccc(Br)cc2)n1	-2.3%	-2.9%	-3.6%	15.8µM*	i	0.5%
COc1ccc2c(c1)Cc1sc(NC(=O)c3cccs3)nc1-2	-4.6%	-6.1%	-6.3%	31.6µM*	i	1.0%
O=C(O)CCCC[C@H]1CCSS1	-3.8%	0.9%	-6.4%	7.8%	i	2.7%
c1cncc(-c2cc(NCc3cccs3)ncn2)c1	-2.5%	-8.1%	-2.7%	25.1µM*	i	-3.8%
CC/C=C\C/C=C\C/C=C\CCCCCCCC(=O)O	-3.4%	-3.5%	-8.8%	0.126µM*	i	1.4%
COc1ccc(-c2nn(-c3ccccc3)cc2C(=O)O)cc1	-0.8%	-2.8%	-8.8%	-1.2%	i	0.7%
Clc1ccc(OCc2nc(-c3ccccn3)n[nH]2)cc1	-2.4%	15.8µM*	3.7%	42.8%	i	0.0%
Cc1ccc(N=Nc2c(O)ccc3cc(S(=O)(=O)O)ccc23)cc1	-2.2%[15.4 µM]	?	-7.6%[11.4 µM]	-7.7%[11.4 µM]	i	1.2%[15.4 µM]
COc1cccc(CNc2ccc(N3CCCCC3)cc2)c1OC	-0.9%	?	-5.2%	2µM*	i	0.9%
CCOc1ccccc1OCc1nn2c(COc3ccccc3)nnc2s1	-1.9%	2.9%	-5.0%	3.16µM*	i	-1.7%
COc1ccc(NC(=O)N(CCCN(C)C)Cc2cc3cc(OC)ccc3[nH]c2=O)cc1	0.3%	-1.1%	-2.8%	-3.7%	i	1.6%
Nc1nc(SCC(=O)O)[nH]c(=O)c1N	-1.1%[15.4 µM]	-3.2%[11 µM]	-8.0%[11.4 µM]	2.7%[11.4 µM]	i	0.9%[15.4 µM]
SMILES	BRCT PPI green	Hsp90 Hop PPI	DNA Pol III inh	15-hLO inh	YjeE inh	BRCT inh red
Cc1cc(C)nc(NS(=O)(=O)c2ccc(Br)cc2)n1	-0.8%	-4.4%	-6.2%	1.7%	i	0.6%
Cc1ccc(C2CC(=O)N3CN(c4ccc(Br)cc4)CSC3=C2C#N)o1 (configuration not stated)	-1.6%	-8.6%	-11.4%	2.51µM*	i	-4.4%
COc1cc2c3c(c1)/C(=C1/SC(NC(C)=O)=NC1=O)C(=O)N3C(C)(C)C=C2C	-2.5%	25.1µM*	1.0%	-19.7%	i	-0.9%
C[N+](C)(C)[C@@H](C1=CCCC1=O)c1ccccc1	-1.3%[15.4 µM]	-3.9%[11 µM]	-7.1%[11.4 µM]	1.4%[11.4 µM]	i	2.1%[15.4 µM]
Cn1c(=O)n(C)c2cc(S(=O)(=O)N3CCOCC3)ccc21	0.1%	-0.2%	-4.2%	0.0%	i	-0.7%
COc1ccc(N2C(=O)c3ccc(NC(C)=O)cc3C2=O)cc1	-0.1%	-0.9%	-5.1%	3.2%	i	-0.3%
CN(C)c1ccc(C2(c3ccc(N(C)C)cc3)OC(=O)c3cc(N(C)C)ccc32)cc1	-0.9%	2.51µM*	-2.0%	0.0%	i	-1.8%
COc1ccc(-c2cc(C(=O)NCc3cccs3)no2)cc1OC	-0.9%	-1.0%	-1.8%	-12.8%	i	-0.7%
N.N.O=C(O)C1(C(=O)O)CCC1.[Pt]	-2.0%[3.08 µM]	?	7.94µM*	0.631µM*	i	0.6%
O=C(NCc1ccco1)c1ccc2nc3sc4c(c3c(=O)n2c1)CCCC4	-1.2%	-3.2%	-9.9%	31.6µM*	i	-0.8%
COc1ccc(NC(=O)N(Cc2cc3cc(OC)ccc3[nH]c2=O)CC2CCCO2)cc1 (configuration not stated)	-4.7%	-6.9%	?	20µM*	i	-0.7%
O=C(O)CCc1ccc(-c2ccccc2)n1-c1cccc(O)c1	17.0%	-10.4%	2.0%	10µM*	i	-2.4%
O=C1c2cccc(O)c2C(=O)c2c(O)cccc21	3.1%	-23.4%	-15.4%	?	i	0.9%
O=C1c2ccccc2NC(c2ccc(Cl)cc2Cl)N1O (configuration not stated)	-1.8%	-3.8%	-4.6%	15.8µM*	i	-0.5%
CCC(C)C1NC(=O)C(CCNCS(=O)(=O)O)NC(=O)C(NC(=O)C(CCNCS(=O)(=O)O)NC(=O)C(NC(=O)C(CCNCS(=O)(=O)O)NC(=O)CCCCC(C)C)C(C)O)CCNC(=O)C(C(C)O)NC(=O)C(CCNCS(=O)(=O)O)NC(=O)C(CCNCS(=O)(=O)O)NC(=O)C(C(C)CC)NC1=O (configuration not stated)	0.4%[3.08 µM]	.	.	3.16µM*	.	3.1%
